{"source": "PubChem BioAssay (NCATS)", "note": "Results filed as inconclusive are left out. Active and inactive are the calls of the source. The call rests on the fitted dose curve; in most records, active means well fitted inhibition curve with a large enough effect; inconclusive means small, poorly fitted or top-dose-only effect; inactive means no such curve, though single readings can be large or run the other way. On the % scale 0 is the no-effect control and ±100 the full control effect; potency means the concentration at half of the fitted maximal effect.", "data": [{"target": "Rap guanine nucleotide exchange factor 4 (Homo sapiens) (UniProt Q8WZA2)", "sequence (Q8WZA2 whole entry, looked up)": "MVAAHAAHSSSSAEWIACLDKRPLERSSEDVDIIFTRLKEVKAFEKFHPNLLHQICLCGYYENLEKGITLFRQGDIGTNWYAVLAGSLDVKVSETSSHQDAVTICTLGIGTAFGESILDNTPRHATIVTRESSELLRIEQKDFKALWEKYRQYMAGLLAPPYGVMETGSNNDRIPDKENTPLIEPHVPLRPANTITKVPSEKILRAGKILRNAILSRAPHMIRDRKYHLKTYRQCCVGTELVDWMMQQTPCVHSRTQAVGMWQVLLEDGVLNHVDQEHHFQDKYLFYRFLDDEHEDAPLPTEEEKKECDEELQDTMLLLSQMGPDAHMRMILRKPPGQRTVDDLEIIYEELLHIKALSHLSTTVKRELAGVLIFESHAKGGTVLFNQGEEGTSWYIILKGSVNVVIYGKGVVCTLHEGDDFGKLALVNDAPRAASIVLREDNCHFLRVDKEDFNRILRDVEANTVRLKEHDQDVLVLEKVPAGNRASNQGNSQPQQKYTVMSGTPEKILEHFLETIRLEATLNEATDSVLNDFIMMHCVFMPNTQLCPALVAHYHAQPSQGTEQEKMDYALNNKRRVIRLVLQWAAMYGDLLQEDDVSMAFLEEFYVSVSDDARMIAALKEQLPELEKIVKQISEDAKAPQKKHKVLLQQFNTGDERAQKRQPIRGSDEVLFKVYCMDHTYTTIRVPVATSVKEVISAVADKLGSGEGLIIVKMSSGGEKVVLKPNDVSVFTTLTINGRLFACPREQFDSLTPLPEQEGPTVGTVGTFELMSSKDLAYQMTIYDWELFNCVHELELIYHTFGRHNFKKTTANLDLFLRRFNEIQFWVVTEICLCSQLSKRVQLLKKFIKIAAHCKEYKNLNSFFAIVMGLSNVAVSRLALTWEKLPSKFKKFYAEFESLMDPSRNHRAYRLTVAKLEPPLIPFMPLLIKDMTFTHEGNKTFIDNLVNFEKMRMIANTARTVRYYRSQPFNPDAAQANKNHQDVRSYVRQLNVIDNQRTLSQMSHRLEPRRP", "experiment": "Confirmatory qHTS for antagonist of cAMP-regulated guanine nucleotide exchange factor 4 (EPAC2) (AID 1645885); further: nearly all actives have a fitted effect of over 25% in size", "details": "EPAC2 Rap1B-BODIPY-GDP exchange fluorescence, biochemical; series mostly up to 114 µM; activity change, negative = inhibition: at the top concentration", "values": [{"compound": "O=C1NC(=O)N(c2cccc(Cl)c2)C(=O)/C1=C\\c1ccc(Sc2nc3ccccc3[nH]2)o1", "activity change, negative = inhibition": "0.757% [at 12.7 µM] (inactive)"}, {"compound": "CCOC(=O)[C@]12Cc3ccc(C)cc3[C@H]1N(C1CCCCC1)C(=O)c1cc(OC)ccc12", "outcome": "inactive"}, {"compound": "O=C1Nc2ccccc2/C1=C/c1nc2ccccc2c(=O)n1-c1ccc(O)cc1", "activity change, negative = inhibition": "0.205% [at 12.7 µM] (inactive)"}, {"compound": "CCCNC(=O)N1[C@H]2CC[C@@H]1C(C(=O)OC)=C(c1ccc(F)cc1OCc1ccccc1)C2", "activity change, negative = inhibition": "46% (inactive)"}, {"compound": "COc1ccc(C(=O)C2CN(C)CC2c2ccc(Cl)cc2)cc1", "note": "(centres undefined)", "activity change, negative = inhibition": "-16.3% [at 12.7 µM] (inactive)"}, {"compound": "COc1ccc(N2C(=O)NC(=O)/C(=C/c3ccc([N+](=O)[O-])s3)C2=O)cc1", "activity change, negative = inhibition": "4.81% (inactive)"}, {"compound": "COc1ccc(C(SCC(NC(=O)OCc2ccccc2)C(=O)O)c2ccc(OC)cc2)cc1", "note": "(centres undefined)", "activity change, negative = inhibition": "116% (inactive)"}, {"compound": "CCOC(=O)[C@]12Cc3cc(Cl)ccc3[C@H]1N(C1CCCCC1)C(=O)c1ccccc12", "outcome": "inactive"}, {"compound": "CCOC(=O)[C@]12Cc3cc(C)ccc3[C@H]1N(Cc1ccccc1)C(=O)c1ccccc12", "outcome": "inactive"}, {"compound": "O=c1[nH]c(O)c(C=Nc2ccccc2Sc2ccccc2)c(=O)[nH]1", "activity change, negative = inhibition": "-20.7% (inactive)"}, {"compound": "CCOC(=O)c1cc(CC)sc1/N=C/c1c(O)[nH]c(=S)[nH]c1=O", "activity change, negative = inhibition": "298% (inactive)"}, {"compound": "CCCCn1c(NS(=O)(=O)c2ccc(C)cc2)c(C(=O)OCC)c2nc3ccccc3nc21", "Potency": "23.9 µM (active)"}, {"compound": "CC[C@@H]1c2ccccc2[C@@H]2CC[C@H]1N2c1ccccc1", "activity change, negative = inhibition": "-6.37% [at 12.7 µM] (inactive)"}, {"compound": "Cc1cc(/C=C2\\C(=O)NC(=O)N(c3ccc(Cl)cc3)C2=O)c(C)n1-c1sc2c(c1C#N)CCCC2", "activity change, negative = inhibition": "-14.9% [at 12.7 µM] (inactive)"}]}]}
